# Test results published in PubChem BioAssay AID588651 (The Scripps Research Institute Molecular Screening Center, 2011).
# The source made the active and inactive calls. Rule as the data show it: active = inhibition above about 65%; inactive = the rest.
# System: Antitargets
# Assay: Fam108b inhibitors and proteome off-target selectivity – biochemical, gel-based ABPP, recombinant soluble Fam108b, HTS hits, complex proteome, late-stage follow-up (AID 588651);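 also: Fam108b spiked into mouse brain membrane proteome; tested at 20 µM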
# Settings: FP-rhodamine labeling in proteome
row,Structure (SMILES),outcome
1,Cc1ccccc1N1C(=O)/C(=C/c2ccco2)C(=O)NC1=S,inactive
2,C[n+]1c(-c2ccccc2)c2cc(N)ccc2c2ccc(N)cc21,inactive
3,NC(Cc1cc(O)c(O)cc1O)C(=O)O (stereo not drawn),inactive
